# Substitutions are numbered along the chain they refer to.
# Columns and labels:
# Assay in all cases: PBM; 200 nM protein, PBS
# Details in all cases: dsDNA, one strand shown
# HOXB9 [1] = molecular target: HOXB9 (Homo sapiens, UniProt P17482 171-250, T197M)
# HOXA7 [2] = molecular target: HOXA7 (Homo sapiens, UniProt P31268 116-202)
# PAX4 [3] = molecular target: T1, PAX4 (Homo sapiens, UniProt O43316 9-242, F177Y)
# T1 sequence: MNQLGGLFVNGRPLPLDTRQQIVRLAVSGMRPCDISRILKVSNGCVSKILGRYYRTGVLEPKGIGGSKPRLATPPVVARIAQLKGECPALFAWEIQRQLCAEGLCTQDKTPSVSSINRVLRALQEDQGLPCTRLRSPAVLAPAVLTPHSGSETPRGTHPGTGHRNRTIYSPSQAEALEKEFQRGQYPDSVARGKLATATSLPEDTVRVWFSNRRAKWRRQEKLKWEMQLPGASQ
# HOXA7 [4] = molecular target: HOXA7 (Homo sapiens, UniProt P31268 116-202, W177C)
# VENTX = molecular target: T2, VENTX (Homo sapiens, UniProt O95231 78-163)
# T2 sequence: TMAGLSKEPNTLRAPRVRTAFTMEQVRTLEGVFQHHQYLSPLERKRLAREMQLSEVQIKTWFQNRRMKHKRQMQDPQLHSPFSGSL
# PAX4 [5] = molecular target: T3, PAX4 (Homo sapiens, UniProt O43316 9-242, R200K)
# T3 sequence: T1 sequence with Y169F, R192K
# PAX4 [6] = molecular target: T4, PAX4 (Homo sapiens, UniProt O43316 9-242)
# T4 sequence: T1 sequence with Y169F
# PAX4 [7] = molecular target: T5, PAX4 (Homo sapiens, UniProt O43316 9-242, F177V)
# T5 sequence: T1 sequence with Y169V
# VAX1 = VAX1 (Homo sapiens, UniProt Q5SQQ9 86-172)
# PAX4 [8] = molecular target: T6, PAX4 (Homo sapiens, UniProt O43316 9-242, R227W)
# T6 sequence: T1 sequence with Y169F, R219W
# HOXA2 [9] = molecular target: HOXA2 (Homo sapiens, UniProt O43364 129-215, Y150S)
# HOXA2 [10] = molecular target: HOXA2 (Homo sapiens, UniProt O43364 129-215)
# HOXC9 = HOXC9 (Homo sapiens, UniProt P31274 178-260, K195R)
# HOXB9 [11] = molecular target: HOXB9 (Homo sapiens, UniProt P17482 171-250)
# HOXB9 [12] = molecular target: HOXB9 (Homo sapiens, UniProt P17482 171-250, R186Q)
# Chain of HOXB9 (Homo sapiens, UniProt P17482 171-250, R186Q) (P17482 171-250 R186Q): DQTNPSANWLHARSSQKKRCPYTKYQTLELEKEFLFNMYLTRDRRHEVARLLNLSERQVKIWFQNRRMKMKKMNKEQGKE
# Chain of HOXA7 (Homo sapiens, UniProt P31268 116-202, W177C) (P31268 116-202 W177C): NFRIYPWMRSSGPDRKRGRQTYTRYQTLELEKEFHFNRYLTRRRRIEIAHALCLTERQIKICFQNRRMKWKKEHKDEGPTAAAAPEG
# Chain of HOXA2 (Homo sapiens, UniProt O43364 129-215, Y150S) (O43364 129-215 Y150S): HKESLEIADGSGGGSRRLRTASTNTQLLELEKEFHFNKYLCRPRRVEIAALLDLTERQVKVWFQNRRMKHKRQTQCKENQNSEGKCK
# Chain of HOXB9 (Homo sapiens, UniProt P17482 171-250, T197M) (P17482 171-250 T197M): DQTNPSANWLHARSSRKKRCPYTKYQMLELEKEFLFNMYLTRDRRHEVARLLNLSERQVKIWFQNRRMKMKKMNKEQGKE
# Chain of HOXA7 (Homo sapiens, UniProt P31268 116-202) (P31268 116-202): as the sequence (P31268 116-202 W177C) above, with C62W counted along it
# Chain of HOXA2 (Homo sapiens, UniProt O43364 129-215) (O43364 129-215): as the sequence (O43364 129-215 Y150S) above, with S22Y counted along it
# Chain of VAX1 (Q5SQQ9 86-172): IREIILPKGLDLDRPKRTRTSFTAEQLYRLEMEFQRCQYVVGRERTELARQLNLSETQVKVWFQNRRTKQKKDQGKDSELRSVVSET
# Chain of HOXC9 (P31274 178-260 K195R): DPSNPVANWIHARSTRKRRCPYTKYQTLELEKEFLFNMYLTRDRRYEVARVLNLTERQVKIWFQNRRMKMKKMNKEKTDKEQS
# Chain of HOXB9 (Homo sapiens, UniProt P17482 171-250) (P17482 171-250): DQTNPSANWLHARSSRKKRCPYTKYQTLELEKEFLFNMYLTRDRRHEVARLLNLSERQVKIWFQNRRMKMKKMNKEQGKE
sequence,measurement,setting,value
ATAATTGA,binding signal,HOXB9 [1],"9.97 upbm affinity estimate (log intensity, higher = more binding, comparable within an allelic series)"
same,binding signal,HOXA7 [2],"11.2 upbm affinity estimate (log intensity, higher = more binding, comparable within an allelic series)"
same,binding signal,PAX4 [3],"11 upbm affinity estimate (log intensity, higher = more binding, comparable within an allelic series)"
same,binding signal,HOXA7 [4],"8.94 upbm affinity estimate (log intensity, higher = more binding, comparable within an allelic series)"
CCCAATTA,binding signal,VENTX,"12.4 upbm affinity estimate (log intensity, higher = more binding, comparable within an allelic series)"
same,binding signal,PAX4 [5],"11.6 upbm affinity estimate (log intensity, higher = more binding, comparable within an allelic series)"
same,binding signal,PAX4 [6],"12.1 upbm affinity estimate (log intensity, higher = more binding, comparable within an allelic series)"
same,binding signal,PAX4 [7],"10.4 upbm affinity estimate (log intensity, higher = more binding, comparable within an allelic series)"
same,binding signal,PAX4 [3],"10.8 upbm affinity estimate (log intensity, higher = more binding, comparable within an allelic series)"
same,binding signal,VAX1,"12.7 upbm affinity estimate (log intensity, higher = more binding, comparable within an allelic series)"
same,binding signal,PAX4 [8],"10.7 upbm affinity estimate (log intensity, higher = more binding, comparable within an allelic series)"
AATTAGCA,binding signal,PAX4 [5],"11.6 upbm affinity estimate (log intensity, higher = more binding, comparable within an allelic series)"
same,binding signal,PAX4 [6],"12.1 upbm affinity estimate (log intensity, higher = more binding, comparable within an allelic series)"
same,binding signal,PAX4 [7],"10.5 upbm affinity estimate (log intensity, higher = more binding, comparable within an allelic series)"
same,binding signal,PAX4 [3],"10.9 upbm affinity estimate (log intensity, higher = more binding, comparable within an allelic series)"
same,binding signal,PAX4 [8],"10.9 upbm affinity estimate (log intensity, higher = more binding, comparable within an allelic series)"
same,binding signal,HOXA2 [9],"10.8 upbm affinity estimate (log intensity, higher = more binding, comparable within an allelic series)"
same,binding signal,HOXA2 [10],"12.1 upbm affinity estimate (log intensity, higher = more binding, comparable within an allelic series)"
CAATTATA,binding signal,HOXB9 [1],"10.1 upbm affinity estimate (log intensity, higher = more binding, comparable within an allelic series)"
same,binding signal,HOXC9,"12.5 upbm affinity estimate (log intensity, higher = more binding, comparable within an allelic series)"
same,binding signal,HOXA7 [2],"11.4 upbm affinity estimate (log intensity, higher = more binding, comparable within an allelic series)"
same,binding signal,HOXA7 [4],"8.95 upbm affinity estimate (log intensity, higher = more binding, comparable within an allelic series)"
AATTAACG,binding signal,PAX4 [5],"11.6 upbm affinity estimate (log intensity, higher = more binding, comparable within an allelic series)"
same,binding signal,PAX4 [6],"12.2 upbm affinity estimate (log intensity, higher = more binding, comparable within an allelic series)"
same,binding signal,PAX4 [7],"10.6 upbm affinity estimate (log intensity, higher = more binding, comparable within an allelic series)"
same,binding signal,PAX4 [3],"11 upbm affinity estimate (log intensity, higher = more binding, comparable within an allelic series)"
same,binding signal,PAX4 [8],"10.9 upbm affinity estimate (log intensity, higher = more binding, comparable within an allelic series)"
CAATTAGA,binding signal,VAX1,"12.6 upbm affinity estimate (log intensity, higher = more binding, comparable within an allelic series)"
CCTTCGAG,binding signal,HOXB9 [1],"8.5 upbm affinity estimate (log intensity, higher = more binding, comparable within an allelic series)"
same,binding signal,HOXB9 [11],"8.46 upbm affinity estimate (log intensity, higher = more binding, comparable within an allelic series)"
same,binding signal,HOXB9 [12],"8.5 upbm affinity estimate (log intensity, higher = more binding, comparable within an allelic series)"
AATTAGAT,binding signal,PAX4 [5],"11.7 upbm affinity estimate (log intensity, higher = more binding, comparable within an allelic series)"
same,binding signal,PAX4 [6],"12.2 upbm affinity estimate (log intensity, higher = more binding, comparable within an allelic series)"
same,binding signal,PAX4 [7],"10.6 upbm affinity estimate (log intensity, higher = more binding, comparable within an allelic series)"
same,binding signal,PAX4 [3],"10.9 upbm affinity estimate (log intensity, higher = more binding, comparable within an allelic series)"
same,binding signal,PAX4 [8],"10.9 upbm affinity estimate (log intensity, higher = more binding, comparable within an allelic series)"
CAATTAGG,binding signal,VENTX,"12.7 upbm affinity estimate (log intensity, higher = more binding, comparable within an allelic series)"
same,binding signal,VAX1,"12.9 upbm affinity estimate (log intensity, higher = more binding, comparable within an allelic series)"
same,binding signal,HOXA2 [9],"10.8 upbm affinity estimate (log intensity, higher = more binding, comparable within an allelic series)"
same,binding signal,HOXA2 [10],"12.1 upbm affinity estimate (log intensity, higher = more binding, comparable within an allelic series)"
CAAATTAA,binding signal,PAX4 [5],"11.8 upbm affinity estimate (log intensity, higher = more binding, comparable within an allelic series)"
same,binding signal,PAX4 [6],"12.4 upbm affinity estimate (log intensity, higher = more binding, comparable within an allelic series)"
same,binding signal,PAX4 [7],"10.5 upbm affinity estimate (log intensity, higher = more binding, comparable within an allelic series)"
same,binding signal,PAX4 [3],"11.1 upbm affinity estimate (log intensity, higher = more binding, comparable within an allelic series)"
same,binding signal,PAX4 [8],"11 upbm affinity estimate (log intensity, higher = more binding, comparable within an allelic series)"
GACAATTA,binding signal,HOXB9 [1],"9.97 upbm affinity estimate (log intensity, higher = more binding, comparable within an allelic series)"
same,binding signal,HOXA7 [2],"11.2 upbm affinity estimate (log intensity, higher = more binding, comparable within an allelic series)"
same,binding signal,HOXA7 [4],"8.85 upbm affinity estimate (log intensity, higher = more binding, comparable within an allelic series)"
AATTAGTA,binding signal,PAX4 [5],"11.7 upbm affinity estimate (log intensity, higher = more binding, comparable within an allelic series)"
same,binding signal,PAX4 [6],"12.2 upbm affinity estimate (log intensity, higher = more binding, comparable within an allelic series)"
same,binding signal,PAX4 [7],"10.5 upbm affinity estimate (log intensity, higher = more binding, comparable within an allelic series)"
same,binding signal,PAX4 [3],"10.9 upbm affinity estimate (log intensity, higher = more binding, comparable within an allelic series)"
same,binding signal,PAX4 [8],"11 upbm affinity estimate (log intensity, higher = more binding, comparable within an allelic series)"
CCAATTAG,binding signal,VENTX,"13.1 upbm affinity estimate (log intensity, higher = more binding, comparable within an allelic series)"
same,binding signal,PAX4 [5],"11.7 upbm affinity estimate (log intensity, higher = more binding, comparable within an allelic series)"
same,binding signal,PAX4 [6],"12.2 upbm affinity estimate (log intensity, higher = more binding, comparable within an allelic series)"
same,binding signal,PAX4 [7],"10.4 upbm affinity estimate (log intensity, higher = more binding, comparable within an allelic series)"
same,binding signal,PAX4 [3],"10.8 upbm affinity estimate (log intensity, higher = more binding, comparable within an allelic series)"
same,binding signal,VAX1,"13.1 upbm affinity estimate (log intensity, higher = more binding, comparable within an allelic series)"
same,binding signal,PAX4 [8],"10.8 upbm affinity estimate (log intensity, higher = more binding, comparable within an allelic series)"
same,binding signal,HOXA2 [9],"10.8 upbm affinity estimate (log intensity, higher = more binding, comparable within an allelic series)"
same,binding signal,HOXA2 [10],"12.1 upbm affinity estimate (log intensity, higher = more binding, comparable within an allelic series)"
